# In the library only some 1.2% were active in any assay of this set; here they are far more common.
# BioA inh: BioA (M. tuberculosis) enzyme inhibition | purified M. tuberculosis BioA enzyme, plate reader | inhibition, % at 9.99 µM | hit rate 0.096% among 360,000 | AID 602481; in the data active means inhibition above about 40%
# DUSP3 inh: DUSP3 (human) phosphatase inhibition | AID 1654 | recombinant VHR phosphatase, pNPP absorbance | inhibition, % at 13.3 µM | hit rate 0.52% among 290,000; in the data active means inhibition above about 50%
# Target sequence (P51452 whole entry, looked up): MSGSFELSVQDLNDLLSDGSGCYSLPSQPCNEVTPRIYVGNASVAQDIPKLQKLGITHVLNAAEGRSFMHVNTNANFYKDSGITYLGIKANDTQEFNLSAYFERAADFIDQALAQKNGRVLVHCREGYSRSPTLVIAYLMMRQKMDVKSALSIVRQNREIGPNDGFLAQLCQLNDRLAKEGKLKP
# PfHsp40 rescue: rescue of PfHsp40-mediated yeast toxicity; S. cerevisiae expressing PfHsp40, growth rescue, ATP luminescence; growth rescue, % at 12.5 µM; hit rate 0.68% among 340,000; AID 504582; in the data active means growth rescue above about 28%, passing the limit was not always enough;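 further: yeast W303a lacking pdr1 and pdr3 grown in galactose medium; growth measured after three days at 30 °C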
# Vc quorum ag: quorum light induction in luxS cqsA deficient V. cholerae; AID 588436; hit rate 0.16% among 350,000; V. cholerae BH1578 lux reporter, luminescence, 6 h; activation, % at 18.7 µM; in the data active means activation mostly above about 9.7%, no sharp cut-off
# Y pestis TopoI: inhibitors of Yersinia pestis topoisomerase I; Y. pestis Topo-I cleavage product accumulation, plate reader; activity, % at 10 µM; hit rate 0.064% among 360,000; AID 504884; in the data active means activity above about 50%, passing the limit was not always enough
# TcdB GH inh: TcdB glycohydrolase inhibition | TcdB glycohydrolase enzymatic assay, plate reader | hit rate 0.24% among 350,000 | P18177 | inhibition, % at 9.99 µM; in the data active means inhibition above about 10%
# An asterisk follows results filed as active; i = inactive; / = not tested or not shown.
SMILES,BioA inh,DUSP3 inh,PfHsp40 rescue,Vc quorum ag,Y pestis TopoI,TcdB GH inh
CCOC(=O)c1ccc2nc(C)c(C)nc2c1,/,27.1,-0.8,i,-2.2,0.8
CCCN(CC(=O)Nc1ccccc1OC)C(=O)CN1C(=O)NC(C)(C)C1=O,/,/,/,i,6.9,1.2
O=C(NCC(c1ccco1)N1CCCC1)c1ccc(Cl)cc1 (stereo not drawn),-1.1,6.3,1.0,i,4.9,/
O=C(O)CN1C(=O)/C(=C\c2ccccc2OCc2ccc(Cl)cc2Cl)SC1=S,11.2,17.6,52.5*,-0.4,3.0,0.9
Cc1ccc(-c2csc(NC(=O)c3c(C)noc3C)n2)cc1C,-0.6,/,-1.0,1.6,26.5,-2.4
CCOC(=O)C1=C(C)NC(=S)NC1c1ccc(C)s1 (stereo not drawn),-0.3,5.2,0.5,i,5.9,0.2
COc1ccc2ccccc2c1/C=N/NC(=S)Nc1cc(S(=O)(=O)N2CCOCC2)ccc1N1CCOCC1,-0.4,-6.9,-0.5,-0.4,10.6,/
CCOc1ccc(CCNC(=O)CN2CCN(Cc3ccccc3F)C2=O)cc1OCC,0.5,39.7,0.3,-0.3,2.0,/
O=C(O)CNC(=O)c1cccc(C(F)(F)F)c1,/,13.1,-0.1,-0.2,-3.7,1.2
CCOc1cc(CN2CCCCCC2)ccc1OC,-0.4,57.0*,-1.5,-2.1,6.1,-3.5
COc1ccccc1C(=O)OCCc1ccccc1,-0.6,/,-1.7,i,11.4,-0.8
COC(=O)c1ccc(-n2c(CCC(=O)O)ccc2-c2ccc(C)cc2)cc1,6.4,/,0.2,0.6,1.6,/
Cn1c(=O)c(C(=O)NNC(=O)c2ccccc2Cl)c(O)c2ccccc21,-4.6,-28.8,82.2*,-0.3,-4.5,0.7
CC(C)CC(NC(N)=O)C(=O)Nc1ccc(Cl)c(Cl)c1 (stereo not drawn),/,51.2*,1.3,-0.2,0.9,1.2
O=C(Nc1cccnc1)c1cccc(S(=O)(=O)Nc2cccc(Cl)c2)c1,7.8,/,1.1,-0.7,-6.4,-0.2
Cc1ccc(C(=O)N2CCN(S(=O)(=O)c3sc(C(=O)O)c(C)c3C(=O)O)CC2)s1,-1.8,/,1.0,-0.7,3.3,1.0
CN(CC(=O)Nc1ccccc1Oc1ccccc1)Cc1ccccc1F,/,-9.7,3.0,-0.3,59.8*,/
O=C1CCCc2cc3c(cc21)CCCC3,0.0,/,33.4*,i,2.9,-1.2
CCN(C(=O)COC(=O)c1cccnc1SC)C1CCCCC1,-0.4,/,1.6,i,4.5,14.7*
O=C(N/N=C/c1cccc([N+](=O)[O-])c1)c1cccc2cc[nH]c12,/,52.1*,-0.6,-0.2,7.6,1.7
COCC(=O)N1CCN(c2ccc([N+](=O)[O-])cc2)CC1,0.0,6.2,-1.0,i,1.4,/
CC(C)Cc1[nH]c(=O)c(C#N)c2c1CCC2,-1.3,10.7,-0.3,i,-0.2,49.7*
COc1ccc([N+](=O)[O-])cc1NC(=O)CCN1CCN(CCO)CC1,45.4*,-6.9,0.2,-0.3,3.2,-0.7
COc1ccc(-c2cnc3c(c2)C(=O)N([C@@H](C)CO)C[C@H](C)[C@H](CN(C)C(=O)C2CCCCC2)O3)cc1,-1.3,/,/,/,/,12.2*
CCCCNc1c(-c2ccc(-c3ccc(OC)cc3)c(OC)c2)nc2ccccn12,1.0,/,251.1*,i,22.4,-0.1
SMILES,BioA inh,DUSP3 inh,PfHsp40 rescue,Vc quorum ag,Y pestis TopoI,TcdB GH inh
CCCCCCn1c(O)c(C=NCCCn2ccnc2)c(=O)[nH]c1=O,-4.1,2.0,3.3,1.8,4.9,/
O=C(CSc1nnnn1C1CCCCC1)Nc1ccc2c(c1)OCO2,-0.4,-4.6,-1.8,-0.6,11.4,/
CCC(=O)Nc1nnc(SCC(=O)N2c3ccccc3CC2C)s1 (stereo not drawn),0.5,3.3,1.3,16.7*,11.0,/
CC(=O)Oc1cc2c(c3ccccc13)CCC2=O,-0.1,/,0.1,i,5.0,0.3
O=C(CNC(=O)c1ccc(Cl)cc1)OCN1C(=O)c2ccccc2C1=O,-2.0,/,-0.5,10.6,0.8,-5.7
NS(=O)(=O)c1cccc(NC(=S)NCc2ccc3c(c2)OCO3)c1,-0.4,14.7,-0.3,-0.4,7.9,1.6
CS(=O)(=O)CCC(C(=O)Nc1ccc2c(c1)OCO2)N1Cc2ccccc2C1=O (stereo not drawn),2.9,56.8*,1.3,-3.9,-15.8,1.7
Cc1cc(NC(=O)C(=O)NCCN2CCN(C(=O)c3cccs3)CC2)ccc1Br,-2.5,13.2,1.6,/,-7.3,/
O=C1CCCN1CCC1CCN(C(=S)Nc2ccc(F)cc2)CC1,1.3,-1.3,98.9*,/,5.1,/
